Values without a mark were called inactive. For some of these results: Results with a measured potency or affinity are listed apart. Active and inactive are the calls of the source. Unless noted, how the calls were made is not given here.

Assay [1] can be described thus: antimalarial activity against Dd2 strain (AID 2302;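 active means growth inhibition above 50% at the single 2 µM test dose, taken to imply half-maximal potency below 2 µM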;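 further: 0% = DMSO untreated growth and 100% = chloroquine plus artemisinin killed control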). The settings on record: P. falciparum Dd2 in RBCs, LDH growth readout, 72 h; at 2 µM; active compounds read high.
Assay [2] is described as follows: human hepatoma cell viability loss – ATP luminescence, cytotoxicity control for P. falciparum antimalarial project, primary screen (AID 2303;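 active means inhibition above 50%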;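 further: 0% = DMSO wells and 100% = digitonin-killed cells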). The settings on record: HepG2 viability, 24-48 h, at 10 µM, active compounds read high.
The target in assay [3] is L-lactate dehydrogenase (Plasmodium falciparum (isolate CDC / Honduras)) (UniProt Q27743). In words: PfLDH activity inhibition – cell lysate, 3D7 strain, counter-screen for P. falciparum growth inhibition project (AID 2304).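 Further: 0% = vehicle and 100% = reference inhibitor.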 The settings on record: P. falciparum 3D7 crude extract, LDH APAD/NBT absorbance; at 2 µM; active compounds read high. Background: Counterscreens check selectivity or assay interference.
L-lactate dehydrogenase (Plasmodium falciparum (isolate CDC / Honduras)), sequence (Q27743 whole entry, looked up): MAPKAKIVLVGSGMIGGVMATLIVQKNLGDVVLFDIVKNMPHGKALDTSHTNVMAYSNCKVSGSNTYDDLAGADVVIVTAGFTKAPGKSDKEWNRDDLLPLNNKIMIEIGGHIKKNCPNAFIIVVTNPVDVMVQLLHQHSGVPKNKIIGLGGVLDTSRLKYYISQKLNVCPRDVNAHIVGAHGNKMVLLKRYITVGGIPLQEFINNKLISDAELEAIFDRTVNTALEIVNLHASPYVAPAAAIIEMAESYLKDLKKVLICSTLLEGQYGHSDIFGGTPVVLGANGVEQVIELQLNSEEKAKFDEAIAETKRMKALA

The nature of assay [4]: inhibition of 3D7 malaria parasite growth – strain 3D7 (AID 2306).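 Further: 0% = DMSO wells and 100% = chloroquine plus artemisinin control wells.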 Conditions: P. falciparum 3D7 erythrocytic growth, LDH absorbance, 72 h; at 2 µM; active compounds read high.
Assay [5] has as its target Calcium-dependent protein kinase 1 (Plasmodium falciparum (isolate 3D7)) (UniProt P62344). In words: PfCDPK1 kinase inhibitors, biochemical, TCAMS library (AID 1159585; cut-off not given, nearly all actives have IC50 up to about 0.98 µM;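 further: inhibitors leave more ATP so luminescence rises with inhibition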). Conditions: recombinant PfCDPK1, Kinase-Glo ATP depletion luminescence. A general note: In Kinase-Glo more light means more ATP remaining.
The target of assay [6] is Plasmodium falciparum protein kinase 6 (PK6, PF3D7_1337100) (UniProt Q8IDW1). As to the kind of experiment: PfPK6 kinase inhibitors, biochemical, TCAMS library (AID 1159586). The settings on record: recombinant PfPK6, Kinase-Glo ATP depletion luminescence.
Plasmodium falciparum protein kinase 6 (PK6, PF3D7_1337100), sequence (Q8IDW1 1-305): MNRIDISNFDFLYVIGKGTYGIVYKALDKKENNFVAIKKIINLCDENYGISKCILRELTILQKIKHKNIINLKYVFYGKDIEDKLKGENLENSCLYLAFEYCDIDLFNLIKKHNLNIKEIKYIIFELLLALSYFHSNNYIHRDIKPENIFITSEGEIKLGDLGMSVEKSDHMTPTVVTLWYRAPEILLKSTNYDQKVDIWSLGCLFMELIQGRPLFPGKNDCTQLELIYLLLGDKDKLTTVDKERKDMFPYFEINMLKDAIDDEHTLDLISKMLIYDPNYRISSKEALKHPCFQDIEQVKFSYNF
For assay [7], the target named is Protein kinase 7 (PK7), Plasmodium falciparum 3D7 (PF3D7_0213400) (UniProt Q7YTF7). As to the kind of experiment: inhibition of Plasmodium PK7 catalytic activity – biochemical, TCAMS antimalarial set, Kinase-Glo luminescence (AID 1159587). The settings on record: recombinant PfPK7, Kinase-Glo ATP depletion luminescence.
Protein kinase 7 (PK7), Plasmodium falciparum 3D7 (PF3D7_0213400), sequence (Q7YTF7 1-343): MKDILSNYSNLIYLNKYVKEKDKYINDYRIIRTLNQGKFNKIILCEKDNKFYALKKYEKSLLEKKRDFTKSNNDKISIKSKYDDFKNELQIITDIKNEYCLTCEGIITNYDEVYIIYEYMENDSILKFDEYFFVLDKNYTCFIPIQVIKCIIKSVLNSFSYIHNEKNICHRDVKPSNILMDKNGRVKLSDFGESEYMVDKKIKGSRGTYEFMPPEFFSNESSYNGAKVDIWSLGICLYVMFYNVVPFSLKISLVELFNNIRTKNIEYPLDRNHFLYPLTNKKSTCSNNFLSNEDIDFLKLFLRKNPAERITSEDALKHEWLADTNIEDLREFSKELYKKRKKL
Assay [8] has as its target Calcium-dependent protein kinase 4 (Plasmodium falciparum (isolate 3D7)) (UniProt Q8IBS5). As to the kind of experiment: PfCDPK4 kinase inhibitors, biochemical, TCAMS library (AID 1159588; cut-off not given, nearly all actives have IC50 up to about 0.91 µM). Conditions: recombinant PfCDPK4, Kinase-Glo ATP depletion luminescence.

Calcium-dependent protein kinase 4 (Plasmodium falciparum (isolate 3D7)), sequence (Q8IBS5 whole entry, looked up): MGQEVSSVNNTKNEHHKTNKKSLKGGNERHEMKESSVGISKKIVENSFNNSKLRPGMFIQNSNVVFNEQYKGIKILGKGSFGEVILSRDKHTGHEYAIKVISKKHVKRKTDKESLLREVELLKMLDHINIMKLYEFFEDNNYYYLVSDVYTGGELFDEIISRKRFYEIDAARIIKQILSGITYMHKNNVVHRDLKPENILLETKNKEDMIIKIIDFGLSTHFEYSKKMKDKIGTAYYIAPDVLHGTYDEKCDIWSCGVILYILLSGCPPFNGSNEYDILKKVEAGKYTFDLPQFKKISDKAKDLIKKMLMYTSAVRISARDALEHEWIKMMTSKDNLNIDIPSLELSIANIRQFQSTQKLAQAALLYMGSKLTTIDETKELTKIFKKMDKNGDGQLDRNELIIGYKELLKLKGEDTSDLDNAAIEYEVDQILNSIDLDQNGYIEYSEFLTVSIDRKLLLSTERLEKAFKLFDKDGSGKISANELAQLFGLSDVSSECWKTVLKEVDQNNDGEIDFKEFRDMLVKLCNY
Calcium-dependent protein kinase 1 (Plasmodium falciparum (isolate 3D7)), sequence (P62344 whole entry, looked up): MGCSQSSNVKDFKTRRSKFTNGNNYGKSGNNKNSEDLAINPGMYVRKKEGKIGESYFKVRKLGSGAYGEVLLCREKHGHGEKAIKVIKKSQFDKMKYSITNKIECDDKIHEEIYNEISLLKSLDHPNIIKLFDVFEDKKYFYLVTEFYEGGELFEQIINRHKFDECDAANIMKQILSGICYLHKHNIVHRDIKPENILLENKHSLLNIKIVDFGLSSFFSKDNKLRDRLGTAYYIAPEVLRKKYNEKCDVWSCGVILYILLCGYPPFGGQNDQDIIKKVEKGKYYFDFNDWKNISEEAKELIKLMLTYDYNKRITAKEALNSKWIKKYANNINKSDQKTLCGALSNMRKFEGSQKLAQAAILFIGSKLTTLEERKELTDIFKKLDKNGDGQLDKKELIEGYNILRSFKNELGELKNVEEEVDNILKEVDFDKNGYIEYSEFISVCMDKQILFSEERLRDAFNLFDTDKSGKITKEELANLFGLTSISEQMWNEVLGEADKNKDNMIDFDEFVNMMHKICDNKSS

What is called inhibition is the change of the read-out against control, counted positive when it falls. Take `O=S1c2ccccc2Sc2ccccc21`: the growth inhibition in assay [1] is -1%; in assay [4], 99% (active). The inhibition is 48% in assay [2] and 6% in assay [3]. In addition, the outcome in assay [5], in assay [6], in assay [7] and in assay [8] was inactive.

On to `Cc1cc(NN=Cc2cccc([N+](=O)[O-])c2)c2ccccc2n1`, for which the growth inhibition was 98% (active) in assay [1] and 101% (active) in assay [4]. Besides, the inhibition was -9% in assay [2] and 3% in assay [3]. The result in assay [5], in assay [6], in assay [7] and in assay [8] was inactive.

In the case of `CC[C@H](C)CNC(=O)c1cncc(-c2ccc(CN(C)C3CCN(C)CC3)cc2)c1`, the growth inhibition in assay [1] is 97% (active); in assay [4], 101% (active). Besides, the inhibition was -16% in assay [2] and -2% in assay [3]. In addition, the result in assay [5], in assay [6], in assay [7] and in assay [8] was inactive.

In the case of `O=C(C=Cc1ccc(Cl)c(Cl)c1)NCCCCCN1CCC(CCNC(=O)c2ccc3c(c2)OCO3)CC1`, the values for the growth inhibition in assay [1] and in assay [4] were 2% and 99% (active), respectively. For the same compound, the values for the inhibition in assay [2] and in assay [3] were 35% and -3%, respectively. Further, the outcome in assay [5], in assay [6], in assay [7] and in assay [8] was inactive.

On to `N=c1n(Cc2ccc(Cl)cc2)c2ccccc2n1CC(O)c1ccc(Cl)c(Cl)c1` (stereo not given), for which the figures for the growth inhibition in assay [1] and in assay [4] were 99% (active) and 98% (active), respectively. In addition, the inhibition in assay [2] was 58% (active); in assay [3] it was 4%. In addition, the result in assay [5], in assay [6], in assay [7] and in assay [8] was inactive.

Regarding `COc1cc2c(cc1OC)C(c1ccc(Br)cc1)CN(C)CC2` (stereo not given), the growth inhibition in assay [1] was -3%; in assay [4], 86% (active). Also, the inhibition was 8% in assay [2] and -3% in assay [3]. In addition, the result in assay [5], in assay [6], in assay [7] and in assay [8] was inactive.

Consider `Cc1cc(N)c2cc(NC(=O)/C=C/c3ccc([N+](=O)[O-])cc3)ccc2n1`, for which the growth inhibition in assay [1] is 80% (active); in assay [4] it was 100% (active). The inhibition in assay [2] is 76% (active); in assay [3] it was -2%. For the same compound, the result in assay [5], in assay [6], in assay [7] and in assay [8] was inactive.

`COc1ccc(Nc2cc(C)nc(Nc3ccc(NC(C)=O)cc3)n2)cc1`: the values for the growth inhibition in assay [1] and in assay [4] were 31% and 98% (active), respectively. In addition, the inhibition is 16% in assay [2] and -1% in assay [3]. Further, the result in assay [5], in assay [6], in assay [7] and in assay [8] was inactive.

For the compound `O=C(CCNc1ccnc(NCCc2ccccc2)n1)Nc1ccccc1`, the growth inhibition in assay [1] is 19%; in assay [4] it was 89% (active). Moreover, the inhibition is 7% in assay [2] and 2% in assay [3]. Further, the outcome in assay [5], in assay [6], in assay [7] and in assay [8] was inactive.

On to `CCC(C)C(COC(=O)c1cc(OC)c(OC)c(OC)c1)N(C)CCN(C)C(COC(=O)c1cc(OC)c(OC)c(OC)c1)C(C)CC` (stereo not given), for which the growth inhibition in assay [1] is 45%; in assay [4], 84% (active). In addition, the inhibition is 20% in assay [2] and 3% in assay [3]. The result in assay [5], in assay [6], in assay [7] and in assay [8] was inactive.

As to `O=C(Nc1ccc(Br)cc1)N(CCN1CCOCC1)CC(O)COCc1ccc(Cl)c(Cl)c1` (stereo not given), the growth inhibition in assay [1] is 52% (active); in assay [4] it was 94% (active). The inhibition in assay [2] is 16%; in assay [3], -5%. The result in assay [5], in assay [6], in assay [7] and in assay [8] was inactive.

For `CCOc1ccc2c(NN=Cc3cccc(OC)c3)cc(C)nc2c1`, the figures for the growth inhibition in assay [1] and in assay [4] were 81% (active) and 97% (active), respectively. The figures for the inhibition in assay [2] and in assay [3] were 38% and -5%, respectively. Further, the result in assay [5], in assay [6], in assay [7] and in assay [8] was inactive.

Regarding `COc1ccccc1-c1ccc(C(=O)NCC2CCCN(Cc3cccc(C(F)(F)F)c3)C2)s1` (stereo not given), the growth inhibition was 37% in assay [1] and 81% (active) in assay [4]. The inhibition in assay [2] is 18%; in assay [3], 3%. Moreover, the outcome in assay [5], in assay [6], in assay [7] and in assay [8] was inactive.

As for `O=C(/C=C/c1ccc(Cl)c(Cl)c1)NCCCCCN1CCN(C(=O)Nc2ccc(Cl)c(C(F)(F)F)c2)CC1`, the growth inhibition in assay [1] is -3%; in assay [4] it was 100% (active). For the same compound, the inhibition in assay [2] is 22%; in assay [3], 3%. The result in assay [5], in assay [6], in assay [7] and in assay [8] was inactive.

Consider `Clc1ccc(CNc2nc(NCCc3cnc[nH]3)nc(Nc3ccc4c(c3)OCO4)n2)cc1`, for which the growth inhibition in assay [1] is 6%; in assay [4], 84% (active). The inhibition in assay [2] was 8%; in assay [3] it was -2%. The outcome in assay [5], in assay [6], in assay [7] and in assay [8] was inactive.

With `CCN(CC)S(=O)(=O)c1ccc(C=CC(=O)Nc2cc(Cl)ccc2N2CCOCC2)cc1`, the growth inhibition in assay [1] is 65% (active); in assay [4], 90% (active). Further, the inhibition in assay [2] was 3%; in assay [3] it was 4%. In addition, the outcome in assay [5], in assay [6], in assay [7] and in assay [8] was inactive.

Consider `CCOC(=O)C(=O)N1c2ccc(OCC)cc2-c2c(ssc2=S)C1(C)C`, for which the growth inhibition in assay [1] is 100% (active); in assay [4] it was 99% (active). The inhibition was 5% in assay [2] and -4% in assay [3]. Also, the outcome in assay [5], in assay [6], in assay [7] and in assay [8] was inactive.

For the compound `FC(F)(F)c1ccc2nc(-c3ccc(-c4ccc(CN5CCN(c6ccncc6)CC5)cc4)cc3)[nH]c2c1`, the results for the growth inhibition in assay [1] and in assay [4] were 99% (active) and 101% (active), respectively. Besides, the inhibition in assay [2] was 91% (active); in assay [3], 6%. Moreover, the outcome in assay [5], in assay [6], in assay [7] and in assay [8] was inactive.

With `Cc1cc(NC(=O)c2cc(Br)ccc2Cl)n(-c2nc(C)c(C)c(=O)[nH]2)n1`, the growth inhibition was 83% (active) in assay [1] and 91% (active) in assay [4]. In addition, the inhibition in assay [2] was 54% (active); in assay [3], -2%. Besides, the result in assay [5], in assay [6], in assay [7] and in assay [8] was inactive.

In the case of `Fc1ccc(Nc2ccnc3cc(-c4cccc(CN5CCCCC5)c4)ccc23)c(Cl)c1`, the figures for the growth inhibition in assay [1] and in assay [4] were 58% (active) and 91% (active), respectively. Also, the inhibition in assay [2] is 3%; in assay [3] it was -1%. Besides, the outcome in assay [5], in assay [6], in assay [7] and in assay [8] was inactive.

(Values after PubChem BioAssay.)
